About 83,000 compounds went through this panel and 20% of them were active in at least one assay; those are over-represented in the sample as a whole.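 Results are percent growth after 48 hours of single-concentration exposure. 100 means growth as in untreated cells, lower positive values show inhibition; negative values down to -100 show cell death.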 Calls of active or inactive are those of the source. The calls were made as follows: active = growth percent below 10; inactive = the rest.
These molecules were tested on UACC-257 melanoma (assay: NCI-60 one-dose screen, 48 h (100 = growth as untreated, 0 = no growth, -100 = all killed)). Conditions: 10 µM.

| Structure (SMILES) | growth |
| --- | --- |
| O=C(/C=C/c1ccc(Br)cc1)c1nc2ccccc2n1Cc1ccc(Br)cc1 | -4.85% (active) |
| COC(=O)CCn1c(-c2ccc(-n3cc(-c4ccc(O[C@H]5O[C@@H]6OC7(C)CC[C@H]8[C@H](C)CC[C@@H]([C@H]5C)[C@@]68OO7)cc4)nn3)cc2)nc2ccccc21 | 27.9% (inactive) |
| CC1=C(C=O)C2=C(C)C3(CC3)[C@@](C)(O)C(=O)C2=C1 | 73.8% (inactive) |
| N#C[Se]CC(=O)Nc1cccc(C(F)(F)F)c1 | -33.3% (active) |
| CCC[Se]C(=O)c1ccc(C(=O)[Se]CCC)s1 | -53.7% (active) |
| C[C@H]1[C@@H](CC(=O)N[C@@H](Cc2coc3ccccc23)B(O)O)O[C@@H]2OC3(C)CC[C@H]4[C@H](C)CC[C@@H]1[C@@]24OO3 | -41% (active) |
| O=C(/C=C/c1ccco1)c1nc2ccccc2n1Cc1ccc(F)cc1 | 62.7% (inactive) |
| COC(=O)C[C@](O)(CCC(C)C)C(=O)O[C@H]1C(OC)=C[C@@]23CCCN2CCc2cc4c(cc2[C@@H]13)OCO4 | -30.9% (active) |
| C[C@H]1[C@H](OC(=O)CCC(=O)N(CCCc2cn(-c3ccc(C#N)cc3)nn2)CCNc2ccnc3cc(Cl)ccc23)O[C@@H]2OC3(C)CC[C@H]4[C@H](C)CC[C@@H]1[C@@]24OO3 | 58.3% (inactive) |

What follows are molecules tested on M14 melanoma in the same assay as above. Conditions: 10 µM.

| Structure (SMILES) | growth |
| --- | --- |
| COc1cc2cc(C(=O)N3C[C@@H](CCl)c4c3cc(OC(=O)N3CCN(C)[C@@H]5CSSC[C@H]53)c3ccccc43)[nH]c2c(OC)c1OC | -76.2% (active) |
| CC1=C(CCC=O)C2=C(C)C3(CC3)[C@@](C)(O)C(=O)C2=C1 | -56.8% (active) |
| COC(=O)C[C@](O)(CCC(C)C)C(=O)O[C@@H]1C(OC)=C[C@]23CCCN2CCc2cc4c(cc2[C@H]13)OCO4 | -89% (active) |
| O=C(/C=C/c1ccc(Cl)cc1)c1nc2ccccc2n1Cc1ccc(F)cc1 | 16.1% (inactive) |
| CC[C@]12C=CCN3CC[C@@]4(c5ccc(OC)cc5N(C)[C@H]4[C@@](O)(C(=O)OC)[C@@H]1OC(=O)CCC[P+](C1CCCCC1)(C1CCCCC1)C1CCCCC1)[C@@H]32 | -78% (active) |
| CC1=C2C(=C[C@@](C)(COP(=O)(Oc3ccccc3)Oc3ccccc3)[C@@H]2O)C(=O)[C@@](C)(O)C12CC2 | -22.9% (active) |
| CC(=O)Oc1ccccc1C(=O)NC([Se])=NC1CCCCC1 | 20.7% (inactive) |
| CCOP(=O)(CC(F)(F)C(F)(F)F)OCC | -53.3% (active) |
| CC(C)C[C@H](NC(=O)CNC(=O)C[C@H]1O[C@@H]2OC3(C)CC[C@H]4[C@H](C)CC[C@@H]([C@H]1C)[C@@]24OO3)B(O)O | -43.8% (active) |
| C[C@H]1[C@@H](Oc2ccc(-c3cn(-c4ccnc5cc(Cl)ccc45)nn3)cc2)O[C@@H]2OC3(C)CC[C@H]4[C@H](C)CC[C@@H]1[C@@]24OO3 | 31.8% (inactive) |
| C[C@H]1[C@H](OC(=O)CCC(=O)N(CCCc2cn(-c3ccc([N+](=O)[O-])cc3)nn2)CCNc2ccnc3cc(Cl)ccc23)O[C@@H]2OC3(C)CC[C@H]4[C@H](C)CC[C@@H]1[C@@]24OO3 | 45.3% (inactive) |
| COc1cc2cc(C(=O)N3C[C@@H](CCl)c4c3cc(OC(=O)N3CCN(C)[C@@H]5CSSC[C@@H]53)c3ccccc43)[nH]c2c(OC)c1OC | -79% (active) |
| COc1cc2cc(C(=O)N3C[C@@H](CCl)c4c3cc(OC(=O)N3CCN(C(=O)CCC(=O)N5CCN(C)CC5)[C@@H]5CSSC[C@@H]53)c3ccccc43)[nH]c2c(OC)c1OC | -81.7% (active) |
| COC(=O)c1ccc(-n2cc(CCCN(CCNc3ccnc4cc(Cl)ccc34)C(=O)CCC(=O)O[C@@H]3O[C@@H]4OC5(C)CC[C@H]6[C@H](C)CC[C@@H]([C@H]3C)[C@@]46OO5)nn2)cc1 | 47.1% (inactive) |
| O=C([Se]C1C=CCCC1)c1ccc(C(=O)[Se]C2C=CCCC2)s1 (stereo not drawn) | -81.2% (active) |
| O=C(/C=C/c1cccc(Br)c1)c1nc2ccccc2n1Cc1ccc(F)cc1 | 30.7% (inactive) |
| CC[C@]12C=CCN3CC[C@@]4(c5ccc(OC)cc5N(C)[C@H]4[C@@](O)(C(=O)OC)[C@@H]1OC(=O)CCC[P+](c1ccc(C)cc1)(c1ccc(C)cc1)c1ccc(C)cc1)[C@@H]32 | -85.3% (active) |
| O=C(NC([Se])=NC1CCCCC1)c1ccccc1 | 69.8% (inactive) |
| O=C(/C=C/c1ccc(F)cc1)c1nc2ccccc2n1Cc1ccc(F)cc1 | -3.51% (active) |

— PubChem BioAssay (NCI)
